# Results filed as inconclusive are left out. Active and inactive are the calls of the source. Rule for the calls, unless noted: active = hit-call score of the fitted dose curve at least 0.9, where 1 is the maximum; inactive = score below 0.9.
# Tests used:
# [1] = target: human RAR-related Orphan Receptor gamma (RORg), RORC (gene 6097) (UniProt P51449); experiment: ATG_RORg_TRANS: Attagene TRANS-FACTORIAL HepG2 Assay for human RAR-related Orphan Receptor gamma (RORg) (AID 2283011; active = hit-call score of the fitted dose curve at least 0.9, where 1 is the maximum)
# human RAR-related Orphan Receptor gamma (RORg), RORC (gene 6097), sequence (P51449 whole entry, looked up, the tested form may be a part): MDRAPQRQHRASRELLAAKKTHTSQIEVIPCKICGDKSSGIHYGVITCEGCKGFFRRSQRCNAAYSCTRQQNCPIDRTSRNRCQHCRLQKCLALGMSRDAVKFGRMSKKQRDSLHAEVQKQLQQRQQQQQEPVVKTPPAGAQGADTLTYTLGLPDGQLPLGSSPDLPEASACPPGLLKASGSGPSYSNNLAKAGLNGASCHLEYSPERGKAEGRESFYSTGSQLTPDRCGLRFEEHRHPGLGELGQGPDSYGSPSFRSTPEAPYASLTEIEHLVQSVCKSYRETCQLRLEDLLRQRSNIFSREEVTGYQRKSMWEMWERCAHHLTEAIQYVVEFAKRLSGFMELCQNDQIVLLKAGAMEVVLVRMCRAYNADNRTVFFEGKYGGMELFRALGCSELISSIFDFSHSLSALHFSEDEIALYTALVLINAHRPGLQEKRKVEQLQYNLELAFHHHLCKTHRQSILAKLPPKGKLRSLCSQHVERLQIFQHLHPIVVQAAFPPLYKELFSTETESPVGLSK
# In short: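 Reporter transcripts from a transfected RORg-GAL4 chimera in HepG2 cells were quantified 24 h after dosing by RT-PCR, 6-FAM labelling, HpaI digestion and capillary electrophoresis; increases over DMSO baseline were fitted.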
# [2] = target: Retinoic acid receptor RXR-alpha (Homo sapiens) (UniProt P19793); experiment: ATG_RXRa_TRANS: Attagene TRANS-FACTORIAL HepG2 Assay for human Retinoid X Receptor alpha (RXRa) (AID 2283012; active = hit-call score of the fitted dose curve at least 0.9, where 1 is the maximum)
# Retinoic acid receptor RXR-alpha (Homo sapiens), sequence (P19793 whole entry, looked up, the tested form may be a part): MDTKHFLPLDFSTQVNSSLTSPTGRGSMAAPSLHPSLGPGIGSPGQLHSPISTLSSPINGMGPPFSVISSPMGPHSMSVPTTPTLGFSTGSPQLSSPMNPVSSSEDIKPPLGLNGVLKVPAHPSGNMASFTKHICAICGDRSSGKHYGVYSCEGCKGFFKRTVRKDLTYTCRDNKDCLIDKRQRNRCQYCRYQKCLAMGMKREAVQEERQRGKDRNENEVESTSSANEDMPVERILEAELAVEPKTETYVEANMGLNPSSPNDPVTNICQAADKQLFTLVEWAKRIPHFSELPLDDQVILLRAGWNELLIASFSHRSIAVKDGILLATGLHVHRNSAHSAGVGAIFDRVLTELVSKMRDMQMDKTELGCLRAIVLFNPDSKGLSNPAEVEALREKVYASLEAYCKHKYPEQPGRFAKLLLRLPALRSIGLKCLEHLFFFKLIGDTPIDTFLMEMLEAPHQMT
# In short: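 Transient transfection of human HepG2 with multiple GAL4-UAS reporter constructs; 24 h compound exposure; total RNA isolated, reverse-transcribed, PCR-amplified, 6-FAM labelled, HpaI-cut, resolved by capillary electrophoresis. Positive-direction fit versus DMSO.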
# [3] = target: human Retinoid X Receptor beta (RXRb), RXRB (gene 6257) (UniProt P28702); experiment: ATG_RXRb_TRANS: Attagene TRANS-FACTORIAL HepG2 Assay for human Retinoid X Receptor beta (RXRb) (AID 2283013; active = hit-call score of the fitted dose curve at least 0.9, where 1 is the maximum)
# human Retinoid X Receptor beta (RXRb), RXRB (gene 6257), sequence (P28702 whole entry, looked up, the tested form may be a part): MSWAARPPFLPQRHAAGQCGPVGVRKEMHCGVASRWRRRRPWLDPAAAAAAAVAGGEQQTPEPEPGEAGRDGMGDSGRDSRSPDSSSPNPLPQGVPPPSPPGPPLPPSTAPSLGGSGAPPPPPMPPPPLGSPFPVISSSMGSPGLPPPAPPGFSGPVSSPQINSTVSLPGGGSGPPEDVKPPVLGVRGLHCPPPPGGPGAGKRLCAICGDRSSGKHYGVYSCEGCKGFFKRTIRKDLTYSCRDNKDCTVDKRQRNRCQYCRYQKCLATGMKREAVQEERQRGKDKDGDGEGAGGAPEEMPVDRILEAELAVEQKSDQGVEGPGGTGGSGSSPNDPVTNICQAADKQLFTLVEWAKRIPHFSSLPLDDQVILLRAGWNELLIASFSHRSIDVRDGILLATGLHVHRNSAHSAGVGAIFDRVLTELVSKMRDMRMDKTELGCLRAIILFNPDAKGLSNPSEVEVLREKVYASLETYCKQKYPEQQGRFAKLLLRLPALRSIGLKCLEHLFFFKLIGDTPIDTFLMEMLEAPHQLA
# In short: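 Transfect HepG2 with GAL4-UAS multi-reporter constructs (chimeric NR-Gal4, TRANS format); dose compound 24 h; isolate RNA, RT-PCR, FAM primer extension, HpaI digest; quantify by capillary electrophoresis; positive direction vs DMSO.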
# [4] = target: human Thyroid Receptor alpha (THRa1), THRA (gene 7067) (UniProt P10827); experiment: ATG_THRa1_TRANS: Attagene TRANS-FACTORIAL HepG2 Assay for human Thyroid Receptor alpha (THRa1) (AID 2283014; active = hit-call score of the fitted dose curve at least 0.9, where 1 is the maximum)
# human Thyroid Receptor alpha (THRa1), THRA (gene 7067), sequence (P10827 whole entry, looked up, the tested form may be a part): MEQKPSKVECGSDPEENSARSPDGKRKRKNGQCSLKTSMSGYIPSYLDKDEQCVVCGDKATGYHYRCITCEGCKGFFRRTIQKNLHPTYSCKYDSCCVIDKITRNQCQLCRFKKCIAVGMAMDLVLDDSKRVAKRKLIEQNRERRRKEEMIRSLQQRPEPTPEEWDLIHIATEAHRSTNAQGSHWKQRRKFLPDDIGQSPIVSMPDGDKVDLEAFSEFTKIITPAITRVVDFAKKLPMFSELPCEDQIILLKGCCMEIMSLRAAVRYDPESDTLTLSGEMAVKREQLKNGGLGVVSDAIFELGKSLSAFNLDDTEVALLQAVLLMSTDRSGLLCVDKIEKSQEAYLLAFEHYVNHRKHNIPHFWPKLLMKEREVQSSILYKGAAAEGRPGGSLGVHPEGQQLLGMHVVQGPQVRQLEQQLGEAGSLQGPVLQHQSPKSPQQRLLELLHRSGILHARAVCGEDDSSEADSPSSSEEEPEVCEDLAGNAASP
# In short: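 Transcripts from GAL4-UAS-driven reporters, measured after 24 h compound exposure by RT-PCR plus capillary electrophoresis of 6-FAM-labeled fragments, were fitted for gain of signal relative to DMSO. Cells: transiently transfected HepG2 expressing NR-Gal4 chimeras.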
# [5] = read-out: E-selectin (Homo sapiens) (UniProt P16581); experiment: BSK_3C_Eselectin: BioMAP Diversity Plus: 3C Assay for Eselectin Biomarker Activity (AID 2283015); conditions: primary human endothelial cells (HUVEC); actives raise or lower the signal;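 for outcome: cell surface E-selectin protein quantified by ELISA 24 h after dosing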
# In short: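 E-selectin ELISA readout, fitted bidirectionally relative to DMSO, taken 24 h post-dosing in HUVEC cultures of the 3C system. Overt cytotoxicity tracked with sulforhodamine B staining of parallel wells.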
# [6] = read-out: Interleukin-1 alpha (IL1a), IL1A (gene 3552); experiment: BSK_BE3C_IL1a: BioMAP Diversity Plus: BE3C Assay for Interleukin-1 alpha (IL1a) Biomarker Activity (AID 2283016); conditions: primary human bronchial epithelial cells; actives raise or lower the signal
# In short: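 BE3C primary human bronchial epithelium; cpd 24 h; IL-1a by ELISA; bidirectional fit vs DMSO; parallel SRB (0.1% SRB, 10% TCA fix, 560 nm) for cytotoxicity.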
# [7] = read-out: Monocyte Chemoattractant Protein-1 (MCP1), CCL2 (gene 6347); experiment: BSK_3C_MCP1: BioMAP Diversity Plus: 3C Assay for Monocyte Chemoattractant Protein-1 (MCP1) Biomarker Activity (AID 2283017); conditions: primary human endothelial cells (HUVEC); actives raise or lower the signal
# In short: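 MCP-1 was measured by ELISA 24 h after dosing in primary HUVEC 3C cultures and fitted in both directions relative to DMSO; cytotoxicity was checked by SRB total-protein staining in parallel wells.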
# [8] = read-out: Monocyte Chemoattractant Protein-1 (MCP1), CCL2 (gene 6347); experiment: BSK_4H_MCP1: BioMAP Diversity Plus: 4H Assay for Monocyte Chemoattractant Protein-1 (MCP1) Biomarker Activity (AID 2283018); conditions: primary human endothelial cells (HUVEC); actives raise or lower the signal
# In short: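 ELISA read-out of MCP-1 from human vascular endothelial primary cells taken at 24 hours after compound exposure. Activity was fitted in both directions relative to DMSO, which served as negative control.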
# [9] = read-out: Human Leukocyte Antigen - DR isotype (HLADR), HLA-DRA (gene 3122); experiment: BSK_3C_HLADR: BioMAP Diversity Plus: 3C Assay for Human Leukocyte Antigen - DR isotype (HLADR) Biomarker Activity (AID 2283019); conditions: primary human endothelial cells (HUVEC); actives raise or lower the signal;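 for outcome: ELISA of cell-surface HLA-DR on HUVEC 24 h after dosing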
# In short: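 Bidirectional fitting against DMSO was applied to the HLA-DR ELISA signal from human umbilical vein endothelial cells, 24 h post-dose. Cytotoxicity came from parallel SRB total-protein staining; 3C proliferation was counted by SRB at 48 h.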
# [10] = target: human Retinoic Acid Receptor gamma (RARg), RARG (gene 5916) (UniProt P13631); experiment: ATG_RARg_TRANS: Attagene TRANS-FACTORIAL HepG2 Assay for human Retinoic Acid Receptor gamma (RARg) (AID 2283009; active = hit-call score of the fitted dose curve at least 0.9, where 1 is the maximum)
# human Retinoic Acid Receptor gamma (RARg), RARG (gene 5916), sequence (P13631 whole entry, looked up): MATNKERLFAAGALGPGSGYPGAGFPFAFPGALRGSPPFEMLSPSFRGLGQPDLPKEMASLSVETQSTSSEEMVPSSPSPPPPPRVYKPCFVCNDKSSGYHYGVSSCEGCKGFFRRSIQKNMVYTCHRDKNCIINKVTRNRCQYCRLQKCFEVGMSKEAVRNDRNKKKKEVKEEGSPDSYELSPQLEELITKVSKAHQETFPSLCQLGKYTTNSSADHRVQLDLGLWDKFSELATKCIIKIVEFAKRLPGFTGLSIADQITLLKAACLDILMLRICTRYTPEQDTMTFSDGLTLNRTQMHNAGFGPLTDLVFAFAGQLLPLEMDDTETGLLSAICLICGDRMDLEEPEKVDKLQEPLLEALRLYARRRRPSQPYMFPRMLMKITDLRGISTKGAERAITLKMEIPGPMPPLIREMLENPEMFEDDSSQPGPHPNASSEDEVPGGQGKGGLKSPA
# In short: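 Transient transfection of HepG2 with multi-reporter constructs, then 24 h chemical treatment. Total RNA isolated, reverse-transcribed, PCR-amplified, fluorescently labelled and resolved by capillary electrophoresis; activity scored as mRNA induction versus DMSO.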
# E-selectin (Homo sapiens), sequence (P16581 whole entry, looked up): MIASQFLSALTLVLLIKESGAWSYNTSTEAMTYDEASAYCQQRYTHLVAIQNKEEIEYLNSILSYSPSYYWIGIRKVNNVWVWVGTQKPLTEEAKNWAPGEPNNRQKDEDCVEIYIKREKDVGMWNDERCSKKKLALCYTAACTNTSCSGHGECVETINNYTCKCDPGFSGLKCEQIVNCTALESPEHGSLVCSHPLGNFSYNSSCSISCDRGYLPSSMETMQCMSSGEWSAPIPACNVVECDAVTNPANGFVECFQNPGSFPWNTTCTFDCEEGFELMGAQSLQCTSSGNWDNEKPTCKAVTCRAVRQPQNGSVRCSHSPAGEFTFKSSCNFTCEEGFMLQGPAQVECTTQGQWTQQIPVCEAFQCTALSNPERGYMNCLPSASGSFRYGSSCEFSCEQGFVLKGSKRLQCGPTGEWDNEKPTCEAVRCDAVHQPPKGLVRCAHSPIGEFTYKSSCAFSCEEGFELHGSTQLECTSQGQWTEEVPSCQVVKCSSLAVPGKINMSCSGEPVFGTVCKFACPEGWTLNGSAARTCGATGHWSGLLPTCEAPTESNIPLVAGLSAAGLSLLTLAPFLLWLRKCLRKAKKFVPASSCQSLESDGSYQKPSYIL
structure (smiles),measurement,setting,value
CCOc1nc(F)cc2nc(S(=O)(=O)Nc3c(Cl)cccc3Cl)nn12,outcome,[1],inactive
same,outcome,[2],inactive
same,outcome,[3],inactive
same,outcome,[4],inactive
same,outcome,[5],inactive
same,outcome,[6],inactive
same,AC50,[7],33.2 µM (active)
same,outcome,[8],inactive
same,outcome,[9],inactive
CC(C)(C)C(=O)C(Oc1ccc(Cl)cc1)n1cncn1 (stereo not given),outcome,[10],inactive
same,outcome,[2],inactive
same,outcome,[3],inactive
same,outcome,[4],inactive
same,outcome,[5],inactive
same,outcome,[6],inactive
same,AC50,[9],31.4 µM (active)
CS(=O)(=O)c1ccc(C(=O)C2C(=O)CCCC2=O)c([N+](=O)[O-])c1,outcome,[1],inactive
same,outcome,[2],inactive
same,outcome,[3],inactive
same,outcome,[4],inactive
same,outcome,[5],inactive
same,outcome,[6],inactive
same,outcome,[7],inactive
same,outcome,[8],inactive
same,outcome,[9],inactive
CC(C)Oc1cccc(NC(=O)c2ccccc2C(F)(F)F)c1,outcome,[10],inactive
same,outcome,[1],inactive
same,outcome,[2],inactive
same,outcome,[3],inactive
same,outcome,[4],inactive
same,outcome,[5],inactive
same,outcome,[6],inactive
same,outcome,[7],inactive
same,outcome,[8],inactive
same,outcome,[9],inactive
CN=C=S,outcome,[1],inactive
same,outcome,[4],inactive
same,AC50,[5],11.7 µM (active)
same,outcome,[6],inactive
same,outcome,[7],inactive
same,AC50,[9],8.86 µM (active)
N#CN=C1SCCN1Cc1ccc(Cl)nc1,outcome,[2],inactive
same,outcome,[3],inactive
same,outcome,[5],inactive
same,outcome,[6],inactive
same,outcome,[8],inactive
same,outcome,[9],inactive
Cc1ccc(N=CN(C)C=Nc2ccc(C)cc2C)c(C)c1,AC50,[5],33 µM (active)
same,AC50,[6],35.1 µM (active)
same,AC50,[7],36 µM (active)
same,AC50,[9],33 µM (active)
COC(=O)c1c(C(F)F)nc(C(F)(F)F)c(C2=NCCS2)c1CC(C)C,outcome,[2],inactive
same,outcome,[3],inactive
same,outcome,[5],inactive
same,outcome,[6],inactive
same,AC50,[8],17.6 µM (active)
same,AC50,[9],25.2 µM (active)
COc1ccc(-c2ccccc2)cc1NNC(=O)OC(C)C,outcome,[2],inactive
same,outcome,[3],inactive
same,outcome,[5],inactive
same,outcome,[6],inactive
same,outcome,[9],inactive
Nc1cnn(-c2ccccc2)c(=O)c1Cl,outcome,[2],inactive
same,outcome,[4],inactive
same,outcome,[5],inactive
same,outcome,[6],inactive
same,outcome,[8],inactive
same,outcome,[9],inactive
CNC(=O)N(C)c1nnc(C(C)(C)C)s1,outcome,[1],inactive
same,outcome,[2],inactive
same,outcome,[5],inactive
same,outcome,[6],inactive
same,outcome,[9],inactive
Cn1c(-c2ccccc2)cc(-c2ccccc2)[n+]1C,outcome,[3],inactive
same,AC50,[5],1.56 µM (active)
same,outcome,[6],inactive
same,AC50,[9],2.89 µM (active)
O=C1C2CC=CCC2C(=O)N1SC(Cl)(Cl)Cl (stereo not given),outcome,[2],inactive
same,outcome,[3],inactive
same,outcome,[4],inactive
same,outcome,[5],inactive
same,AC50,[6],11.2 µM (active)
same,outcome,[7],inactive
same,outcome,[8],inactive
same,AC50,[9],36.7 µM (active)
CC(C)Nc1nc(Cl)nc(NC(C)C)n1,outcome,[2],inactive
same,outcome,[3],inactive
same,outcome,[4],inactive
same,outcome,[5],inactive
same,outcome,[6],inactive
same,outcome,[9],inactive
N#Cc1c(Cl)cccc1Cl,outcome,[2],inactive
same,outcome,[3],inactive
same,outcome,[4],inactive
same,outcome,[5],inactive
same,outcome,[6],inactive
same,outcome,[7],inactive
same,outcome,[8],inactive
same,AC50,[9],3.97 µM (active)
O=C(O)c1c(Cl)ccc2cc(Cl)cnc12,outcome,[4],inactive
same,outcome,[5],inactive
same,outcome,[6],inactive
same,outcome,[8],inactive
same,outcome,[9],inactive
CCN(CC)C(=O)C(C)Oc1cccc2ccccc12 (stereo not given),outcome,[1],inactive
same,outcome,[2],inactive
same,outcome,[3],inactive
same,outcome,[5],inactive
same,outcome,[6],inactive
same,outcome,[8],inactive
same,outcome,[9],inactive
CC(C)N1C(=O)N(c2ccccc2)CSC1=NC(C)(C)C,outcome,[1],inactive
same,outcome,[2],inactive
same,outcome,[4],inactive
same,AC50,[5],16 µM (active)
same,outcome,[6],inactive
same,AC50,[9],31.8 µM (active)
COc1cc(OC)nc(NC(=O)NS(=O)(=O)c2ncccc2OCC(F)(F)F)n1,outcome,[1],inactive
same,outcome,[2],inactive
same,outcome,[3],inactive
same,outcome,[5],inactive
same,outcome,[6],inactive
same,outcome,[9],inactive
CO/N=C(/C1=NOCCO1)c1ccccc1Oc1ncnc(Oc2ccccc2Cl)c1F,outcome,[1],inactive
same,outcome,[3],inactive
same,outcome,[4],inactive
same,AC50,[5],6.21 µM (active)
same,outcome,[6],inactive
same,AC50,[9],9.24 µM (active)
CCCCOCN(C(=O)CCl)c1c(CC)cccc1CC,outcome,[2],inactive
same,outcome,[3],inactive
same,outcome,[4],inactive
same,AC50,[5],19.3 µM (active)
same,AC50,[6],36.5 µM (active)
same,AC50,[7],30.2 µM (active)
same,AC50,[9],31 µM (active)
Clc1nc(Cl)nc(Nc2ccccc2Cl)n1,outcome,[2],inactive
same,outcome,[4],inactive
same,outcome,[5],inactive
same,outcome,[6],inactive
same,outcome,[8],inactive
same,outcome,[9],inactive
CCC(C)n1c(=O)[nH]c(C)c(Br)c1=O (stereo not given),outcome,[1],inactive
same,outcome,[2],inactive
same,outcome,[3],inactive
same,outcome,[4],inactive
same,outcome,[5],inactive
same,outcome,[6],inactive
same,outcome,[7],inactive
same,outcome,[9],inactive
COCC(C)N(C(=O)CCl)c1c(C)csc1C (stereo not given),outcome,[1],inactive
same,outcome,[4],inactive
same,outcome,[5],inactive
same,outcome,[6],inactive
same,outcome,[7],inactive
same,outcome,[9],inactive
Cc1cc(C)nc(Nc2ccccc2)n1,outcome,[2],inactive
same,outcome,[3],inactive
same,outcome,[4],inactive
same,outcome,[5],inactive
same,outcome,[6],inactive
same,outcome,[8],inactive
same,AC50,[9],16.6 µM (active)
CCCCC(O)(Cn1cncn1)c1ccc(Cl)cc1Cl (stereo not given),outcome,[1],inactive
same,outcome,[2],inactive
same,outcome,[5],inactive
same,outcome,[6],inactive
same,outcome,[7],inactive
same,AC50,[9],20 µM (active)
CCOP(=O)(OCC)Oc1nc(Cl)c(Cl)cc1Cl,outcome,[1],inactive
same,outcome,[2],inactive
same,outcome,[3],inactive
same,outcome,[5],inactive
same,outcome,[6],inactive
same,outcome,[7],inactive
same,AC50,[9],24.6 µM (active)
CN/C(=N\[N+](=O)[O-])NCc1cnc(Cl)s1,outcome,[4],inactive
same,outcome,[5],inactive
same,outcome,[6],inactive
same,outcome,[9],inactive
C=CCOC(=O)C(C)(C)OC(=O)c1cc(-n2c(=O)cc(C(F)(F)F)n(C)c2=O)ccc1Cl,outcome,[2],inactive
same,outcome,[4],inactive
same,outcome,[5],inactive
same,outcome,[6],inactive
same,AC50,[9],14.7 µM (active)
COCC(=O)N(c1c(C)cccc1C)C(C)C(=O)OC (stereo not given),outcome,[2],inactive
same,outcome,[5],inactive
same,outcome,[6],inactive
same,outcome,[8],inactive
same,outcome,[9],inactive
CC(C)C1(C)N=C(c2ncccc2C(=O)O)NC1=O (stereo not given),outcome,[1],inactive
same,outcome,[2],inactive
same,outcome,[5],inactive
same,outcome,[6],inactive
same,outcome,[9],inactive
CC(C)N1C(=O)c2ccccc2NS1(=O)=O,outcome,[1],inactive
same,outcome,[2],inactive
same,outcome,[3],inactive
same,outcome,[5],inactive
same,outcome,[6],inactive
same,outcome,[9],inactive
COP(=S)(OC)Oc1ccc([N+](=O)[O-])c(C)c1,outcome,[3],inactive
same,outcome,[4],inactive
same,outcome,[5],inactive
same,outcome,[6],inactive
same,outcome,[8],inactive
same,AC50,[9],20 µM (active)
CC(C)NC(=O)N1CC(=O)N(c2cc(Cl)cc(Cl)c2)C1=O,outcome,[2],inactive
same,outcome,[6],inactive
same,outcome,[7],inactive
same,outcome,[8],inactive
same,outcome,[9],inactive
COC(=O)NS(=O)(=O)c1ccc(N)cc1,outcome,[1],inactive
same,outcome,[5],inactive
same,outcome,[6],inactive
same,outcome,[7],inactive
same,outcome,[8],inactive
same,outcome,[9],inactive
CCOP(=S)(OCC)Oc1nc(Cl)n(C(C)C)n1,outcome,[1],inactive
same,outcome,[3],inactive
same,outcome,[4],inactive
same,outcome,[5],inactive
same,outcome,[6],inactive
same,outcome,[7],inactive
same,outcome,[8],inactive
same,outcome,[9],inactive
COP(=S)(OC)SCn1nnc2ccccc2c1=O,outcome,[1],inactive
same,outcome,[3],inactive
same,outcome,[4],inactive
same,outcome,[5],inactive
same,outcome,[6],inactive
same,outcome,[8],inactive
same,AC50,[9],30.2 µM (active)
COC(=O)NC(=S)Nc1ccccc1NC(=S)NC(=O)OC,outcome,[2],inactive
same,outcome,[4],inactive
same,AC50,[5],5.15 µM (active)
same,outcome,[6],inactive
same,AC50,[9],14.2 µM (active)
CCNC(=O)NC(=O)C(C#N)=NOC,outcome,[1],inactive
same,outcome,[2],inactive
same,outcome,[4],inactive
same,outcome,[5],inactive
same,outcome,[6],inactive
same,outcome,[9],inactive
OC(c1ccc(Cl)cc1)(c1ccc(Cl)cc1)C(Cl)(Cl)Cl,outcome,[2],inactive
same,outcome,[3],inactive
same,AC50,[5],13.8 µM (active)
same,AC50,[6],15.1 µM (active)
same,AC50,[8],13.8 µM (active)
same,AC50,[9],12 µM (active)
